A short description of assay [1]: optical density shifts of acrAB sulA E. coli – strain DRC41, OD650, 48 h, E. coli filamentation inducer project, primary screen (AID 1152).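 Note: E. coli MC1000 strain DRC41 lacking acrAB efflux pump and sulA.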 The note with it: higher = more signal, called active from +8 up or from −8 down.
A short description of assay [2]: probe aLefty1 binding on compound microarray – biochemical, small-molecule microarray, 635/667 nm fluorescence, primary screen (AID 1153).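 Note: score merges spot fluorescence with signal-to-noise ratio from the scanned slide images.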 The note with it: higher = more signal.
Assay [3] in a line: plasmodial surface anion channel blockers, osmotic lysis – cell-based, P. falciparum Indochina, OD700, 1 h, primary screen (AID 1154). The note with it: P. falciparum Indochina infected RBC osmotic lysis, higher = more signal, called active from +8 up or from −8 down.
Assay [4] in a line: plasmodial surface anion channel blockers, osmotic lysis – cell-based, P. falciparum Indochina, OD700, 2 h, primary screen (AID 1155).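 Note: lysis reports solute entry through the parasite surface anion channel PSAC.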 The note with it: P. falciparum Indochina infected erythrocytes, higher = more signal, called active from +8 up or from −8 down.
Assay [5] is described as follows: changes in parasitized red cell lysis, either direction – P. falciparum Indochina, OD700, 3 h, PSAC antagonist project, primary screen (AID 1156). Conditions: P. falciparum-infected erythrocytes, osmotic lysis, higher = more signal, called active from +8 up or from −8 down.
Assay [6] can be described thus: plasmodial surface anion channel blockers, osmotic lysis – cell-based, P. falciparum Indochina, OD700, 18 h, primary screen (AID 1157). Conditions: P. falciparum Indochina infected erythrocytes, osmotic lysis OD700, 18 h; higher = more signal, called active from +8 up or from −8 down.
Assay [7] in a line: S6 kinase pathway phospho-S6 level changes – cell-based, A549, cytoblot, luminescence, serum-stimulated, primary screen (AID 1158).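 Note: serum-stimulated A549 lung adenocarcinoma cells; signal is phosphorylated S6 detected by cytoblot immunostaining with HRP secondary.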 Conditions: 5 h, higher = more signal.
The target in assay [8] is NADPH oxidase 2 (Homo sapiens) (UniProt P04839). Kind of assay: compounds shifting NOX2 Amplex Red fluorescence – cell-based, HEK293-NOX2, PMA-stimulated, NOX inhibitor project, primary screen (AID 1159). Note: test concentration not given here. Conditions: 45 min, higher = more signal, called active from +8 up or from −8 down.
NADPH oxidase 2 (Homo sapiens), sequence (P04839 whole entry, looked up): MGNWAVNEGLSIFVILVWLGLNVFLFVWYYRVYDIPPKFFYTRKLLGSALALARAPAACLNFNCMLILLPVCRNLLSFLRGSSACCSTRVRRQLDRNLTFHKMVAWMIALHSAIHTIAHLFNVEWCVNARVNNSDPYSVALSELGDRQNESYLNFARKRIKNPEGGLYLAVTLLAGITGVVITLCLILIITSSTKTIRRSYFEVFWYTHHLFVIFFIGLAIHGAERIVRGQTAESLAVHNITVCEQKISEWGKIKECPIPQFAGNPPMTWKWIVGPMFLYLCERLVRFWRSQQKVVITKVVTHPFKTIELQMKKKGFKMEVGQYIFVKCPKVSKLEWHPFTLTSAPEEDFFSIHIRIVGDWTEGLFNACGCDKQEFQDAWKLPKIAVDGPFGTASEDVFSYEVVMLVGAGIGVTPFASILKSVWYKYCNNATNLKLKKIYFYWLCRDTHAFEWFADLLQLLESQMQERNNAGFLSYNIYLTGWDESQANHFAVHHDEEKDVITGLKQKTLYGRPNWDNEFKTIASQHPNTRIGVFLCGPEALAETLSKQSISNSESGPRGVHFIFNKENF
Assay [9] addresses NADPH oxidase 4 (Homo sapiens) (UniProt Q9NPH5). The assay can be described thus: compounds shifting NOX4 Amplex Red fluorescence – cell-based, HEK293-NOX4, tetracycline-induced, NOX inhibitor project, primary screen (AID 1160). Conditions: HEK293-NOX4, Amplex Red H2O2 fluorescence, 45 min; higher = more signal, called active from +8 up or from −8 down.
Assay [10] addresses NADPH oxidase 5 (Homo sapiens) (UniProt Q96PH1). The assay can be described thus: compounds shifting NOX5 Amplex Red fluorescence – cell-based, HEK293-NOX5, NOX inhibitor project, primary screen (AID 1161). The note with it: HEK293-NOX5, ionomycin, 45 min, higher = more signal.
Assay [11] in a line: compound effects on lung adenocarcinoma cell viability – A549, calcein-AM fluorescence, 48 h, basal, profiling panel (AID 1162). Note: test concentration not given here. Conditions: higher = more signal.
Assay [12] is described as follows: compound effects on differentiated 3T3-L1 adipocyte viability – cell-based, 3T3-L1 adipocytes, calcein-AM fluorescence, 48 h, basal, profiling panel (AID 1163). Note: test concentration not given here. Conditions: 3T3-L1 adipocytes viability, higher = more signal.
A short description of assay [13]: compound effects on hepatocellular carcinoma cell viability – HepG2, calcein-AM fluorescence, 48 h, basal, profiling panel (AID 1164). Note: test concentration not given here. Conditions: higher = more signal.
A short description of assay [14]: compound effects on multiple myeloma cell viability – MM1S, calcein-AM fluorescence, 48 h, basal, profiling panel (AID 1165).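 Note: viability of MM1S multiple myeloma cells under basal unstimulated conditions; test concentration not given here.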 The note with it: higher = more signal.
Assay [15] is described as follows: calcein-AM signal in unstimulated myeloma cells – cell-based, calcein-AM fluorescence, 48 h, PK04 Diversity Set, profiling panel (AID 1166).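 Note: cells grown under basal conditions without added stimulus; test concentration not given here.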 Conditions: RPMI8226 myeloma viability, higher = more signal.
The nature of assay [16]: JC-1 mitochondrial signal, unstimulated HepG2 cells – cell-based, JC-1 fluorescence, 24 h, 100 nL compound, profiling panel (AID 1167). Note: test concentration not given here. Conditions: HepG2 mitochondrial potential, higher = more signal.
Assay [17] is described as follows: JC-1 mitochondrial signal, unstimulated adipocytes – cell-based, JC-1 fluorescence, 3T3-L1 adipocytes, 24 h, 100 nL compound, profiling panel (AID 1168). Note: test concentration not given here. The note with it: JC-1 mitochondrial fluorescence, higher = more signal, called active from +8 up or from −8 down.
Assay [18] is described as follows: JC-1 mitochondrial signal, unstimulated myeloma cells – cell-based, JC-1 fluorescence, RPMI8226, 24 h, 100 nL compound, profiling panel (AID 1169). Note: test concentration not given here. Conditions: JC-1 mitochondrial potential fluorescence, higher = more signal.
The nature of assay [19]: JC-1 mitochondrial signal, unstimulated MM1S myeloma – cell-based, JC-1 fluorescence, 24 h, 100 nL compound, profiling panel (AID 1170). Note: test concentration not given here. Conditions: MM1S mitochondrial potential, higher = more signal.
Assay [20] is described as follows: resazurin metabolic signal in A549 cells – cell-based, resazurin fluorescence, 24 h, PK04 Diversity Set, profiling panel (AID 1171). Note: test concentration not given here. Conditions: A549 viability, higher = more signal, called active from +8 up or from −8 down. A general note: Resazurin is reduced to fluorescent resorufin, in cell work by metabolically active cells.

Calls of active or inactive are those of the source.

NADPH oxidase 5 (Homo sapiens), sequence (Q96PH1 whole entry, looked up): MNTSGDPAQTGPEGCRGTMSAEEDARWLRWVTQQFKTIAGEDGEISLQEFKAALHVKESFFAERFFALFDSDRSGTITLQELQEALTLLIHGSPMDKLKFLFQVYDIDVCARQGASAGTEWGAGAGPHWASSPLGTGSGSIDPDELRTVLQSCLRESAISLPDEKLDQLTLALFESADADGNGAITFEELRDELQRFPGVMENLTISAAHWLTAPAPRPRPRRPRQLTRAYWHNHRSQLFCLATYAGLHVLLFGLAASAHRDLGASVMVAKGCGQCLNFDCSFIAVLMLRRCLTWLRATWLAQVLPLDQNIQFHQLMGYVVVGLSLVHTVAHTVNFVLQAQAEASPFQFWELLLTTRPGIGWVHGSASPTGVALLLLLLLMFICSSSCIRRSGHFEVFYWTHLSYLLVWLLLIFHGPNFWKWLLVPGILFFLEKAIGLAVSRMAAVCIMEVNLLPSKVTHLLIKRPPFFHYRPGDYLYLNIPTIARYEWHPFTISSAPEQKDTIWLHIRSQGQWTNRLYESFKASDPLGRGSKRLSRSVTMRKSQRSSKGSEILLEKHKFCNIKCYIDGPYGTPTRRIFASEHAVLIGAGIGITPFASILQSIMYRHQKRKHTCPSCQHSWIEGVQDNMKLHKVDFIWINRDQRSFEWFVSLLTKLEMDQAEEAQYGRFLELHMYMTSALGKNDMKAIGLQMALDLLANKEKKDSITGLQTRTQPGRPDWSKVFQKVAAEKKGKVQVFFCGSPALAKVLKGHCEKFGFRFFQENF
NADPH oxidase 4 (Homo sapiens), sequence (Q9NPH5 whole entry, looked up): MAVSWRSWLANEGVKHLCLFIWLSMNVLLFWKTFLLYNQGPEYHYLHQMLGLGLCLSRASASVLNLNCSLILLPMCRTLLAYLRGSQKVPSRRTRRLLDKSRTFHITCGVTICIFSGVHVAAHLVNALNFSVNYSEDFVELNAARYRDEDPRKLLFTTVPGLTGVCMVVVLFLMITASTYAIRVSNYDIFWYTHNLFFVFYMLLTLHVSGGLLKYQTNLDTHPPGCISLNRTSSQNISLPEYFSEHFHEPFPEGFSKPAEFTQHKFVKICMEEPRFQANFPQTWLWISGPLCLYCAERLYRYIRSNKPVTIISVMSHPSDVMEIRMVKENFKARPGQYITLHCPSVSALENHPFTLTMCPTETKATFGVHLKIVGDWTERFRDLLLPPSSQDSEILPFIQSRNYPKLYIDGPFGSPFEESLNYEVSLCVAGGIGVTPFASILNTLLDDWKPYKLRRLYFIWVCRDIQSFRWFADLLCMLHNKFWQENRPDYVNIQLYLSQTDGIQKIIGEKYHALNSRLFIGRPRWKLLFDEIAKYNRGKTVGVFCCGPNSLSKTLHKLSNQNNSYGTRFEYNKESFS

On to `CN1C(=O)[C@@]2(Cc3ccccc3)N=C(c3ccc(OCCCO)cc3)O[C@H]2c2ccccc21`, for which the z-score was -0.0237 (inactive) in assay [1]; 31.8 (active) in [3]; 30.4 (active) in [4]; 2.93 (inactive) in [5]; 2.65 (inactive) in assay [6]; 0.385 in [7]. Further, the z-score in assay [8] is -1.74 (inactive); in assay [9] it was 0.151 (inactive); in [10], -1.64; in assay [11] it was -1.11; in [12], -0.597; in [13] it was -1.61. For the same molecule, the z-score in assay [14] is -2.71; in assay [15], -4.45; in assay [16], 0.384; in [17], 1.69 (inactive); in assay [18] it was -1.26; in [19], -1.89. Besides, in [20], the z-score is -0.788 (inactive). Moreover, in [2], the composite z-score turned out to be 0.501.
Take `COc1ccc(C(O)C2C=CC3C(=O)N(c4ccccc4)C(=O)C3N2Nc2ccccc2)cc1` (stereo not given): the z-score in assay [1] is -1.04 (inactive); in assay [3] it was 10.9 (active); in assay [4], 2.15 (inactive); in assay [5], 0.332 (inactive); in [6] it was 1.27 (inactive); in assay [7] it was -1.44. Further, the z-score in assay [8] was -2.06 (inactive); in assay [9], -3.23 (inactive); in assay [10], -2.84; in assay [11], -0.0572; in assay [12] it was -0.936; in assay [13] it was 0.204. The z-score is 0.254 in assay [14]; 0.0459 in [15]; -1.2 in assay [16]; -0.233 (inactive) in assay [17]; -0.402 in [18]; -0.626 in assay [19]. The z-score in assay [20] is 0.117 (inactive). The molecule also gave a composite z-score in assay [2] of 0.411.
For `COc1ccc(NC(=O)O[C@H]2[C@@H]3OC(=O)[C@H](Cc4cccc(Br)c4)C/C=C/C[C@@H](Cc4cccc(Br)c4)C(=O)O[C@H]3[C@@H](OC)O[C@@H]2CO)cc1`, the z-score is 0.446 (inactive) in [1]; 0.469 (inactive) in assay [3]; -0.173 (inactive) in assay [4]; -0.284 (inactive) in [5]; 0.434 (inactive) in assay [6]; 0.353 in [7]. Also, the z-score in assay [8] is -1.73 (inactive); in assay [9] it was -1.21 (inactive); in assay [10] it was -1.64; in assay [11] it was -0.102; in assay [12] it was -0.226; in assay [13], 0.323. For the same molecule, the z-score in assay [14] was -1.14; in [15], -0.153; in assay [16], 1.6; in assay [17], -0.483 (inactive); in assay [18] it was -0.897; in [19], 0.329. In addition, the z-score in [20] is -0.981 (inactive). The same molecule yielded a composite z-score in assay [2] of 0.358.
For `CCOC(=O)C1=CC[C@@H](c2ccccc2)N(S(=O)(=O)c2ccc(C)cc2)[C@H]1C=Cc1ccccc1`, the z-score in assay [1] is -1.11 (inactive); in [3], 1.92 (inactive); in assay [4], 1.12 (inactive); in [5], -0.684 (inactive); in assay [6], 0.779 (inactive); in [7], -0.577. Further, the z-score is 0.549 (inactive) in [8]; -0.395 (inactive) in [9]; 0.884 in [10]; -0.959 in assay [11]; -0.443 in assay [12]; -0.599 in [13]. Besides, the z-score was -0.149 in assay [14]; -1.44 in assay [15]; 2.91 in assay [16]; -0.489 (inactive) in [17]; 0.0754 in assay [18]; -1.42 in assay [19]. Moreover, the z-score in [20] is 2.28 (inactive). This molecule returned a composite z-score in [2] of 0.436.
`COc1ccc(C#Cc2ccc3c(c2)[C@]2(C(=O)N3)[C@H](C(=O)N3CCCCCCC3)[C@H]3C(=O)O[C@H](c4ccccc4)[C@H](c4ccccc4)N3[C@@H]2c2ccc(O)cc2)cc1`: the z-score in [1] is -0.821 (inactive); in assay [3], 0.445 (inactive); in assay [4], 0.391 (inactive); in [5], -0.562 (inactive); in [6], 0.271 (inactive); in assay [7] it was -0.0624. The z-score in [8] was 0.697 (inactive); in [9], 0.174 (inactive); in assay [10], 0.00156; in assay [11] it was -0.636; in [12], 1.61; in [13] it was -0.984. The z-score in assay [14] was 0.171; in assay [15], -1.05; in [16], -1.2; in assay [17] it was 1.34 (inactive); in [18] it was -0.582; in [19], -0.191. For the same molecule, the z-score in assay [20] was 0.601 (inactive). Also, in assay [2], the composite z-score is 2.04.
For the molecule `O=C1NC(=O)C2C1C=CC(C(O)c1ccccn1)N2Nc1ccc(Cl)cc1Cl` (stereo not given), the z-score in assay [1] is -0.889 (inactive); in assay [3], 0.625 (inactive); in assay [4], 0.435 (inactive); in [5], -0.343 (inactive); in [6], 0.949 (inactive); in [7], -0.881. The z-score in assay [8] is -1.39 (inactive); in [9] it was -4.83 (inactive); in assay [10], -3.38; in assay [11], -0.881; in assay [12] it was -0.253; in [13], -0.707. Further, the z-score in assay [14] is -0.588; in [15] it was -0.54; in [16] it was -1.36; in assay [17], -0.766 (inactive); in [18], -0.05; in [19] it was -0.173. In addition, in assay [20], the z-score was -0.572 (inactive). The composite z-score in assay [2] is 0.121.
Turning to `CC1CC/C=C\[C@H]2OC34C=CCN(CCN5CCOCC5)C(=O)[C@H]3N(C(C)CO)C(=O)[C@@H]4C2C(=O)O1` (stereo not given in full), the z-score in assay [1] was -0.197 (inactive); in [3] it was 0.77 (inactive); in assay [4], -0.306 (inactive); in [5], 0.753 (inactive); in [6], 0.233 (inactive); in [7] it was 0.0656. For the same molecule, the z-score in [8] is 0.801 (inactive); in [9] it was -0.323 (inactive); in assay [10], 1.58; in assay [11], 0.956; in [12] it was -0.491; in [13], 1.2. Moreover, the z-score in assay [14] is 1.29; in [15] it was -0.143; in assay [16], 0.602; in assay [17], 0.225 (inactive); in assay [18] it was 0.0954; in [19] it was -0.722. In assay [20], the z-score is -0.387 (inactive). The composite z-score in assay [2] was -0.147.
Regarding `CN(C)C(=O)[C@@]1(CCC(=O)OC(C)(C)C)N=C(c2ccc(OCCCO)cc2)O[C@H]1c1ccccc1CN=[N+]=[N-]`, the z-score in assay [1] was 0.476 (inactive); in [3], 14.6 (active); in assay [4], 1.39 (inactive); in [5] it was 0.668 (inactive); in assay [6] it was 0.447 (inactive); in assay [7] it was -0.25. For the same molecule, the z-score in assay [8] is -1.73 (inactive); in assay [9], -0.111 (inactive); in [10] it was -0.901; in assay [11], -0.286; in assay [12], -0.607; in [13], 0.423. The z-score is -0.124 in assay [14]; -0.389 in assay [15]; 0.628 in assay [16]; -0.682 (inactive) in assay [17]; -1.18 in assay [18]; -0.496 in assay [19]. Moreover, the z-score in assay [20] was 1.19 (inactive). Besides, the composite z-score in assay [2] came to 0.121.
